VDR inh: Inhibitors of the vitamin D receptor (VDR): qHTS; Vitamin D3 receptor (Homo sapiens), P11473; VDR-SRC2-3 peptide fluorescence polarization, 2 h; Potency, µM, for inactives: max response, negative = inhibition, usual class: inhibitors; 400,000 compounds, 0.93% hits; AID 504847, 2011; further: potency means the concentration at half of the fitted maximal effect
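Measured by FP: displacement of SRC2-3 coactivator peptide from VDR by library compounds, following a two-hour ambient incubation.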
CCT modulator: High-Throughput Screening for Modulators of Cytosolic Chaperonin Activity. purified chaperonin ATPase assay, HTRF ADP detection, 30 min. activity change, % (test concentration not listed), hits read low. 360,000 compounds, 0.3% hits; in the data active means activity change below about -30%
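We incubate TRiC, 40 or 20 nM final, with library compounds at 76 uM and 10 uM ATP for 30 min at 37 °C. ADP formed is detected with Transcreener HTRF reagents after 30 min at room temperature.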
PLK1 PBD inh: qHTS for Inhibitors of PLK1-PDB (polo-like kinase 1 - polo-box domain): Primary Screen | Plk1 PBD binding of FITC phosphopeptide, fluorescence polarization | Potency, µM, for the others: max response, negative = inhibition, actives largely listed as inhibitors | 360,000 compounds, 2.8% hits; further: potency means the concentration at half of the fitted maximal effect; series mostly up to about 57 µM; nearly all actives have a fitted effect of over 65% in size
Target sequence (P53350 whole entry, looked up, the tested form may be a part): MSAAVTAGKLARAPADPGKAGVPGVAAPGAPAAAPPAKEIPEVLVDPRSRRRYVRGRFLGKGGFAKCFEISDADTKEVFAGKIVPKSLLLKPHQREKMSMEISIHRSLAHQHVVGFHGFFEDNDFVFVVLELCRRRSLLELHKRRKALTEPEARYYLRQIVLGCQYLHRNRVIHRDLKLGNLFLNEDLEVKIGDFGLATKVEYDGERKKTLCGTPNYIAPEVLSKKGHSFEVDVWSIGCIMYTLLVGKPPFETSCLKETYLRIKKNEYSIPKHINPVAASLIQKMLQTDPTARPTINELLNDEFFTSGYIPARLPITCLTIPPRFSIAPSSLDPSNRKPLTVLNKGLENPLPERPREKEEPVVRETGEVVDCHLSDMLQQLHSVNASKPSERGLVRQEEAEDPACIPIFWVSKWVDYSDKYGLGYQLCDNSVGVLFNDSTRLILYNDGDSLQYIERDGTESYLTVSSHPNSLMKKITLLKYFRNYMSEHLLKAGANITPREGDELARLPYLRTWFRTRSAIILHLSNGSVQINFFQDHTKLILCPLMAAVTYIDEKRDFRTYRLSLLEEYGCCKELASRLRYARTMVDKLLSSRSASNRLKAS
G9a block: qHTS Assay for Inhibitors of Histone Lysine Methyltransferase G9a | Histone-lysine N-methyltransferase EHMT2 (Homo sapiens), Q96KQ7 | Potency, µM (top dose mostly 102 µM), inactives show at the highest dose activity, negative = inhibition, usual class: inhibitors | G9a H3K9 monomethylation, AlphaScreen, 2 h | 350,000 compounds, 8.8% hits; further: potency means the concentration at half of the fitted maximal effect; nearly all actives have a fitted effect of over 75% in size
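AlphaScreen detection with an anti-monomethyl H3K9 antibody quantified product after a 2 h room-temperature reaction containing 500 nM biotinylated H3K9 peptide, 20 µM SAM and 20 nM enzyme, which had been preincubated 15 min with compound.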
Mm-Cpn inhibitor: Inhibitors of TCP-1 ring complex (TRiC) of Methanococcus maripaludis (MmCpn): qHTS | Chaperonin Mm-Cpn (Methanococcus maripaludis) | purified Mm-Cpn ATPase, ADP Transcreener TR-FRET | Potency, µM (doses to about 76.9 µM), for inactives: at the top dose activity, negative = inhibition, most hits filed as inhibitors | 330,000 compounds, 0.031% hits; further: potency means the concentration at half of the fitted maximal effect; nearly all actives have a fitted effect of over 80% in size
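Quantitative HTS used 25 nM Mm-CPN and 10 uM ATP in magnesium/KCl Tris buffer, pH 7.4, with 1 mM DTT. Hydrolysis ran 30 min at 37°C; ADP was read by HTRF.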
Sfp PPTase inh: qHTS Assay for Inhibitors of Bacillus subtilis Sfp phosphopantetheinyl transferase (PPTase); Potency, µM, for the others: largest response in the series, negative = inhibition, usual class: inhibitors; Biochemical Sfp PPTase activity, qHTS; 4'-phosphopantetheinyl transferase ffp (Bacillus subtilis), Q9F4F7; 310,000 compounds, 3.5% hits;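 further: the enzyme is Sfp with the accession as filed and its product quenches rhodamine fluorescence; potency means the concentration at half of the fitted maximal effect; 0% = enzyme reaction without inhibitor and -100% = no enzyme wells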
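Step 1, compound plus 15 nM Sfp-PPTase, 15 min, room temperature. Step 2, add rhodamine-CoA (5 uM) and BHQ-2-YbbR (12.5 uM). Step 3, read 525/598 nm fluorescence at 0 and 30 min.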
* = called active by the depositor; [ ] = another dose, or the depositor's remark. Only some compounds are listed: those with a hit (about 10% of all), similar ones and a draw of the others. Unless noted, the call rests on the fitted dose curve; in most records, active means well fitted curve in the direction sought with a large enough effect; inconclusive means small, poorly fitted or top-dose-only effect, or another doubt; inactive means no such curve, though single readings can be large; an effect the other way counts as inactive or inconclusive. Unless noted, on the % scale 0 is the no-effect control and ±100 the full control effect.

Results for Cc1nn(S(=O)(=O)c2ccc(F)cc2)c(C)c1S(=O)(=O)N1CCCCC1 ?
VDR inh: -5%; CCT modulator: -6; PLK1 PBD inh: -8%; G9a block: 22%[0.501 µM]; Mm-Cpn inhibitor: -2%; Sfp PPTase inh: 10%

Results for CC(=O)c1sc(NCCOc2ccc(C)cc2)nc1C ?
VDR inh: -11%; CCT modulator: -1; PLK1 PBD inh: -4%; G9a block: 50µM*; Mm-Cpn inhibitor: 1%; Sfp PPTase inh: -17%

How did Cc1ccc(-n2c(COc3cccc(C)c3)n[nH]c2=S)cc1 do in these assays?
VDR inh: -8%; CCT modulator: 0; PLK1 PBD inh: -5%; G9a block: 4.5µM*; Mm-Cpn inhibitor: 1%; Sfp PPTase inh: -25%

Results for NC(=S)N/N=C/c1ccc(-c2cc(Cl)cc(Cl)c2)o1 ?
VDR inh: inconclusive; CCT modulator: 0; PLK1 PBD inh: -24%; G9a block: 13µM*; Sfp PPTase inh: 50µM*

How did Cc1nc(NCCO)c2nc(-c3ccccc3)n(CCCN(C)C)c2n1 do in these assays?
Sfp PPTase inh: 38%

How did CCOC(=O)c1sc(N)c(C(=O)Nc2ccccc2)c1C do in these assays?
VDR inh: inconclusive; CCT modulator: -1; PLK1 PBD inh: 9.5µM*; G9a block: 10µM*; Mm-Cpn inhibitor: -21%; Sfp PPTase inh: 20µM*

Results for Cc1cc(C)n(CC(=O)N/N=C/c2ccccn2)n1 ?
VDR inh: 0%; CCT modulator: -1; PLK1 PBD inh: -6%; G9a block: 0.71µM*; Mm-Cpn inhibitor: 0%; Sfp PPTase inh: 18µM*

How did O=C(O)CCSc1ccc([N+](=O)[O-])cc1[N+](=O)[O-] do in these assays?
VDR inh: inconclusive; CCT modulator: -1; PLK1 PBD inh: 12µM*; G9a block: inconclusive; Mm-Cpn inhibitor: 1%; Sfp PPTase inh: 45µM*

How did COc1cccc(OC)c1C(=O)N1CCN(Cc2ccc3c(c2)OCO3)CC1 do in these assays?
VDR inh: 2%; CCT modulator: -2; PLK1 PBD inh: -3%; G9a block: 14µM*; Mm-Cpn inhibitor: 1%; Sfp PPTase inh: -18%

Results for CN(C(=O)CSc1nc2cc(C(=O)O)ccc2c(=O)n1Cc1ccccc1)C1CCS(=O)(=O)C1 (configuration not stated) ?
VDR inh: -2%; CCT modulator: 0; PLK1 PBD inh: -12%; G9a block: 50µM*; Mm-Cpn inhibitor: -2%; Sfp PPTase inh: 9%

How did O=C(C[n+]1cccc2ccccc21)c1ccc(Br)cc1 do in these assays?
VDR inh: -21%; CCT modulator: 1; PLK1 PBD inh: -17%; G9a block: 7%; Mm-Cpn inhibitor: -4%; Sfp PPTase inh: -1%

Results for O=C(CSc1nc2ccsc2c(=O)n1Cc1ccccc1Cl)NCc1ccc(F)cc1 ?
VDR inh: -15%; G9a block: 4%[59 µM]

Results for COc1ccccc1NC(=O)Cn1c(=O)c(CNc2ccc(C)cc2)cc2cc3c(cc21)OCCO3 ?
VDR inh: 0%; G9a block: inconclusive

What do the screens show for `COc1ccccc1NC(=O)c1oc2ccccc2c1NC(=O)c1c(F)cccc1F`?
VDR inh: -14%; G9a block: 7%[59 µM]

Results for Cc1cccc(OCc2ccc(-c3nc(C#N)c(NCCN(C)C)o3)o2)c1 ?
VDR inh: -6%; G9a block: inconclusive

How did CSc1ccc(CCNC(=O)c2ccc3c(c2)nc2n3CCC(C)C2)cc1 (configuration not stated) do in these assays?
VDR inh: 11%; G9a block: -21%[59 µM]

What do the screens show for `CN(C)S(=O)(=O)c1cccc(C(=O)OCC(=O)Nc2sccc2C#N)c1`?
VDR inh: 5%; CCT modulator: -1; PLK1 PBD inh: -11%; G9a block: -34%[59 µM]; Mm-Cpn inhibitor: 3%; Sfp PPTase inh: 79µM*

Results for O=C(CSc1nnc(Cn2c(=O)sc3ccccc32)n1-c1ccccc1)N1CCOCC1 ?
VDR inh: -9%; CCT modulator: -1; PLK1 PBD inh: inconclusive; G9a block: 45µM*; Mm-Cpn inhibitor: 0%; Sfp PPTase inh: 56µM*

How did CC(C)n1c2ccccc2c2nnc(SCC(=O)Nc3ccccc3C(=O)O)nc21 do in these assays?
VDR inh: 4%; CCT modulator: -1; PLK1 PBD inh: 27µM*; G9a block: inconclusive; Mm-Cpn inhibitor: -2%; Sfp PPTase inh: 9%

What do the screens show for `O=c1[nH]cnc2c1C(c1ccccc1)c1c(nc[nH]c1=O)O2`?
VDR inh: -11%; CCT modulator: -4; PLK1 PBD inh: -2%; G9a block: -1%; Mm-Cpn inhibitor: -2%; Sfp PPTase inh: 7%

How did CNC(=S)Nc1ccc(N2CCCC2)c(S(=O)(=O)Nc2ccc(OC)cc2)c1 do in these assays?
VDR inh: -7%; CCT modulator: 1; PLK1 PBD inh: inconclusive; Mm-Cpn inhibitor: 0%

What do the screens show for `COc1ccc(CCC(=O)OCC(=O)Nc2ccc3[nH]c(=O)[nH]c3c2)cc1`?
VDR inh: -17%; CCT modulator: -2; PLK1 PBD inh: -4%; G9a block: -35%; Mm-Cpn inhibitor: -1%

What do the screens show for `CC1CN(Cc2ccccc2Cl)CC(C)O1` (configuration not stated)?
VDR inh: -7%; CCT modulator: -3; PLK1 PBD inh: -2%; G9a block: 8.9µM*; Sfp PPTase inh: inconclusive

Results for COC(=O)c1ccccc1NC(=S)N(Cc1ccc2c(c1)OCO2)Cc1cc2ccc(OC)cc2[nH]c1=O ?
VDR inh: 3%; CCT modulator: 0; PLK1 PBD inh: -6%; G9a block: 0.28µM*; Mm-Cpn inhibitor: -23%; Sfp PPTase inh: -2%

Results for O=C(Nc1ccccc1)Nc1cccc2ccccc12 ?
VDR inh: 4%; CCT modulator: 0; PLK1 PBD inh: -1%; Mm-Cpn inhibitor: -3%; Sfp PPTase inh: -9%

Results for C=CCN(C(=O)CCC(=O)Nc1cc(C)on1)C(C(=O)NC1CCCC1)c1cccnc1 (configuration not stated) ?
VDR inh: 15%; CCT modulator: -1; PLK1 PBD inh: -7%; G9a block: 15%[59 µM]; Mm-Cpn inhibitor: -1%; Sfp PPTase inh: 14%

Results for COC(=O)Cn1c(=O)c2c(nc3n2CCN3c2ccc(F)cc2)n(C)c1=O ?
VDR inh: 1%; G9a block: -33%[59 µM]

Assay outcomes: PubChem, National Center for Advancing Translational Sciences (NCATS)
